The source of these data is PubChem BioAssay (EPA / NIEHS).

One may read the AC50 as the concentration at which the activity in the assay is half-maximal.

Holding throughout (settings): mRNA level, 48 h; actives raise or lower the signal
Read-out in assay [1]: Tumor necrosis factor receptor superfamily member 6 (Homo sapiens) (UniProt P25445)
In words: LTEA_HepaRG_FAS: Life Technologies and Expression Analysis (LTEA) Assay for Fas cell surface death receptor (FAS) using HepaRG (AID 2283447). The procedure, abridged:
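Differentiated HepaRG cells in serum-free induction medium were exposed 48 h to 8 half-log concentrations up to 100 uM in 0.5% DMSO, in duplicate. FAS mRNA was measured by qRT-PCR normalised to ACTB, GAPDH and POLR2A; bidirectional fit versus DMSO.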

Read-out in assay [2]: Fatty acid synthase (Homo sapiens) (UniProt P49327)
The assay can be described thus: LTEA_HepaRG_FASN: Life Technologies and Expression Analysis (LTEA) Assay for Fatty Acid Synthase (FASN) using HepaRG (AID 2283448). The procedure, abridged: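 Differentiated human HepaRG cells were exposed for 48 h in serum-free induction medium to eight half-log concentrations up to 100 uM in 0.5% DMSO, in duplicate. FASN mRNA was quantified by TaqMan qRT-PCR, normalized to ACTB/GAPDH/POLR2A, and fitted bidirectionally against DMSO.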

Read-out in assay [3]: Cyclin Dependent Kinase Inhibitor 1A (CDKN1A), CDKN1A (gene 1026)
The assay can be described thus: LTEA_HepaRG_CDKN1A: Life Technologies and Expression Analysis (LTEA) Assay for Cyclin Dependent Kinase Inhibitor 1A (CDKN1A) using HepaRG (AID 2283450). The procedure, abridged: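 Differentiated human HepaRG cells, pre-cultured 48 h, were exposed in duplicate for 48 h in serum-free induction medium to eight half-log concentrations up to 100 uM (0.5% DMSO). CDKN1A mRNA was measured by qRT-PCR, normalized to ACTB/GAPDH/POLR2A, bidirectionally fitted versus DMSO.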

Read-out in assay [4]: Cyclin D1 (CCND1), CCND1 (gene 595)
In words: LTEA_HepaRG_CCND1: Life Technologies and Expression Analysis (LTEA) Assay for Cyclin D1 (CCND1) using HepaRG (AID 2283451). Summed up:
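Differentiated human HepaRG cells in serum-free induction medium were exposed 48 h to eight half-log concentrations up to 100 uM in 0.5% DMSO; mRNA quantified by TaqMan qRT-PCR, normalized to ACTB, GAPDH, POLR2A, fitted bidirectionally versus DMSO.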

Read-out in assay [5]: catalase (CAT), CAT (gene 847)
In words: LTEA_HepaRG_CAT: Life Technologies and Expression Analysis (LTEA) Assay for catalase (CAT) using HepaRG (AID 2283452). The procedure, abridged:
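HepaRG cells in serum-free induction medium, 0.5% DMSO vehicle, exposed 48 h in duplicate over 8 half-log concentrations from 100 uM. CAT mRNA measured by qRT-PCR, normalized to ACTB, GAPDH, POLR2A; bidirectional fit versus DMSO.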

Read-out in assay [6]: flavin-containing dimethylaniline monooxygenases 3 (FMO3), FMO3 (gene 2328)
In words: LTEA_HepaRG_FMO3: Life Technologies and Expression Analysis (LTEA) Assay for flavin-containing dimethylaniline monooxygenases 3 (FMO3) using HepaRG (AID 2283453). Summed up:
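HepaRG, 48 h exposure, 8-pt half-log series from 100 uM, 0.5% DMSO vehicle, duplicates; FMO3 transcript by Fluidigm TaqMan qRT-PCR, housekeeping-normalized; gain/loss fit vs DMSO.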

Read-out in assay [7]: Cytochrome P450 (CYP1A1), CYP1A1 (gene 1543)
The assay can be described thus: LTEA_HepaRG_CYP1A1: Life Technologies and Expression Analysis (LTEA) Assay for Cytochrome P450 (CYP1A1) using HepaRG (AID 2283454). Summed up: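 Differentiated HepaRG cells in serum-free induction medium were exposed in duplicate for 48 h to eight half-log concentrations up to 100 uM in 0.5% DMSO. CYP1A1 mRNA was quantified by TaqMan qRT-PCR, normalized to ACTB, GAPDH and POLR2A.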

Read-out in assay [8]: CFLAR gene, CFLAR (gene 8837)
The assay can be described thus: LTEA_HepaRG_CFLAR: Life Technologies and Expression Analysis (LTEA) Assay for CFLAR gene using HepaRG (AID 2283455). The procedure, abridged: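 Differentiated HepaRG cells in serum-free induction medium were exposed 48 h in duplicate to eight half-log concentrations up to 100 uM in 0.5% DMSO; mRNA measured by TaqMan qRT-PCR, normalized to ACTB, GAPDH, POLR2A; bidirectional fitting versus DMSO.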

Read-out in assay [9]: Forkhead box O1 (FOXO1), FOXO1 (gene 2308)
The assay can be described thus: LTEA_HepaRG_FOXO1: Life Technologies and Expression Analysis (LTEA) Assay for Forkhead box O1 (FOXO1) using HepaRG (AID 2283456). The procedure, abridged: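 Differentiated HepaRG cells, in serum-free induction medium with 0.5% DMSO, exposed 48 h in duplicate to 8-point half-log series from 100 uM. FOXO1 mRNA measured by TaqMan qRT-PCR, normalized to ACTB, GAPDH, POLR2A; bidirectional fit versus DMSO.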

Read-out in assay [10]: growth arrest and DNA damage 45 (GADD45A), GADD45A (gene 1647)
The assay can be described thus: LTEA_HepaRG_GADD45A: Life Technologies and Expression Analysis (LTEA) Assay for growth arrest and DNA damage 45 (GADD45A) using HepaRG (AID 2283458). The procedure, abridged:
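Differentiated HepaRG cells were exposed in duplicate for 48 h in serum-free induction medium to 8-point half-log concentrations up to 100 uM in 0.5% DMSO. GADD45A mRNA was measured by TaqMan qRT-PCR, normalized to ACTB, GAPDH and POLR2A, with bidirectional fitting versus DMSO.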

Read-out in assay [11]: Forkhead box O3 (FOXO3), FOXO3 (gene 2309)
In words: LTEA_HepaRG_FOXO3: Life Technologies and Expression Analysis (LTEA) Assay for Forkhead box O3 (FOXO3) using HepaRG (AID 2283459). Summed up: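 Differentiated human HepaRG cells, 48 h post-plating, exposed in duplicate for 48 h in serum-free induction medium; 8-point half-log series from 100 uM in 0.5% DMSO. FOXO3 mRNA by TaqMan qRT-PCR, normalized to ACTB/GAPDH/POLR2A; bidirectional fit versus DMSO.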

Read-out in assay [12]: ABC Transporter (ABCB1), ABCB1 (gene 5243)
The assay can be described thus: LTEA_HepaRG_ABCB1: Life Technologies and Expression Analysis (LTEA) Assay for ABC Transporter (ABCB1) using HepaRG (AID 2283460). The procedure, abridged:
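HepaRG cells exposed in duplicate for 48 h in serum-free induction medium to eight half-log concentrations up to 100 uM in 0.5% DMSO. ABCB1 mRNA quantified by qRT-PCR, normalised to ACTB, GAPDH and POLR2A; fitted bidirectionally versus DMSO.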

Read-out in assay [13]: growth arrest and DNA damage 45 (GADD45B), GADD45B (gene 4616)
In words: LTEA_HepaRG_GADD45B: Life Technologies and Expression Analysis (LTEA) Assay for growth arrest and DNA damage 45 (GADD45B) using HepaRG (AID 2283461). The procedure, abridged:
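Differentiated HepaRG cells, plated 48 h then switched to serum-free induction medium, were exposed 48 h in duplicate to eight half-log concentrations from 100 uM in 0.5% DMSO; mRNA quantified by qRT-PCR, normalized to ACTB/GAPDH/POLR2A, bidirectional fit versus DMSO.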

Read-out in assay [14]: ABC Transporter (ABCC3), ABCC3 (gene 8714)
The assay can be described thus: LTEA_HepaRG_ABCC3: Life Technologies and Expression Analysis (LTEA) Assay for ABC Transporter (ABCC3) using HepaRG (AID 2283462). The procedure, abridged:
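HepaRG cells in serum-free induction medium were exposed for 48 h in duplicate to 8-point half-log concentrations topping at 100 uM in 0.5% DMSO. ABCC3 mRNA was measured by qRT-PCR normalized to ACTB, GAPDH and POLR2A, with bidirectional fitting versus DMSO.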

Read-out in assay [15]: ABC Transporter (ABCB11), ABCB11 (gene 8647)
The assay can be described thus: LTEA_HepaRG_ABCB11: Life Technologies and Expression Analysis (LTEA) Assay for ABC Transporter (ABCB11) using HepaRG (AID 2283463). Summed up: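 Differentiated human HepaRG cells in serum-free induction medium, dosed in duplicate for 48 h. Eight-point half-log series from 100 uM in 0.5% DMSO; ABCB11 mRNA by qRT-PCR, normalized to ACTB, GAPDH, POLR2A, fitted bidirectionally versus DMSO.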

Read-out in assay [16]: ABC Transporter (ABCC2), ABCC2 (gene 1244)
In words: LTEA_HepaRG_ABCC2: Life Technologies and Expression Analysis (LTEA) Assay for ABC Transporter (ABCC2) using HepaRG (AID 2283464). The procedure, abridged:
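HepaRG cells were plated 48 h, switched to serum-free induction medium, then exposed in duplicate for 48 h to 8 concentrations (top 100 uM, half-log steps, 0.5% DMSO). ABCC2 mRNA was measured by qRT-PCR normalized to ACTB/GAPDH/POLR2A; bidirectional fitting versus DMSO.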

Read-out in assay [17]: Broad substrate specificity ATP-binding cassette transporter ABCG2 (Homo sapiens) (UniProt Q9UNQ0)
The assay can be described thus: LTEA_HepaRG_ABCG2: Life Technologies and Expression Analysis (LTEA) Assay for ABC Transporter (ABCG2) using HepaRG (AID 2283465). Summed up:
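Differentiated HepaRG cells were exposed for 48 h in serum-free induction medium to 8 half-log concentrations, top 100 uM, in 0.5% DMSO. ABCG2 mRNA was measured by qRT-PCR, normalized to ACTB, GAPDH and POLR2A, with bidirectional fitting versus DMSO.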

Read-out in assay [18]: Cyclin D2 (CCND2), CCND2 (gene 894)
The assay can be described thus: LTEA_HepaRG_CCND2: Life Technologies and Expression Analysis (LTEA) Assay for Cyclin D2 (CCND2) using HepaRG (AID 2283449).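 Further: CCND2 transcript measured by TaqMan qRT-PCR and normalised to three housekeeping genes.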 Summed up: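 Chemicals in 0.5% DMSO, eight half-log concentrations from 100 uM top, were applied in duplicate for 48 h to human HepaRG cells in serum-free induction medium. CCND2 mRNA by TaqMan qRT-PCR, normalised to ACTB/GAPDH/POLR2A; bidirectional fit versus DMSO.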

The structures appear in SMILES notation. Calls of active or inactive are those of the source. How the source made its calls: active means hit-call score of the fitted dose curve at least 0.9, where 1 is the maximum; inactive means score below 0.9.

Fatty acid synthase (Homo sapiens), sequence (P49327 whole entry, looked up): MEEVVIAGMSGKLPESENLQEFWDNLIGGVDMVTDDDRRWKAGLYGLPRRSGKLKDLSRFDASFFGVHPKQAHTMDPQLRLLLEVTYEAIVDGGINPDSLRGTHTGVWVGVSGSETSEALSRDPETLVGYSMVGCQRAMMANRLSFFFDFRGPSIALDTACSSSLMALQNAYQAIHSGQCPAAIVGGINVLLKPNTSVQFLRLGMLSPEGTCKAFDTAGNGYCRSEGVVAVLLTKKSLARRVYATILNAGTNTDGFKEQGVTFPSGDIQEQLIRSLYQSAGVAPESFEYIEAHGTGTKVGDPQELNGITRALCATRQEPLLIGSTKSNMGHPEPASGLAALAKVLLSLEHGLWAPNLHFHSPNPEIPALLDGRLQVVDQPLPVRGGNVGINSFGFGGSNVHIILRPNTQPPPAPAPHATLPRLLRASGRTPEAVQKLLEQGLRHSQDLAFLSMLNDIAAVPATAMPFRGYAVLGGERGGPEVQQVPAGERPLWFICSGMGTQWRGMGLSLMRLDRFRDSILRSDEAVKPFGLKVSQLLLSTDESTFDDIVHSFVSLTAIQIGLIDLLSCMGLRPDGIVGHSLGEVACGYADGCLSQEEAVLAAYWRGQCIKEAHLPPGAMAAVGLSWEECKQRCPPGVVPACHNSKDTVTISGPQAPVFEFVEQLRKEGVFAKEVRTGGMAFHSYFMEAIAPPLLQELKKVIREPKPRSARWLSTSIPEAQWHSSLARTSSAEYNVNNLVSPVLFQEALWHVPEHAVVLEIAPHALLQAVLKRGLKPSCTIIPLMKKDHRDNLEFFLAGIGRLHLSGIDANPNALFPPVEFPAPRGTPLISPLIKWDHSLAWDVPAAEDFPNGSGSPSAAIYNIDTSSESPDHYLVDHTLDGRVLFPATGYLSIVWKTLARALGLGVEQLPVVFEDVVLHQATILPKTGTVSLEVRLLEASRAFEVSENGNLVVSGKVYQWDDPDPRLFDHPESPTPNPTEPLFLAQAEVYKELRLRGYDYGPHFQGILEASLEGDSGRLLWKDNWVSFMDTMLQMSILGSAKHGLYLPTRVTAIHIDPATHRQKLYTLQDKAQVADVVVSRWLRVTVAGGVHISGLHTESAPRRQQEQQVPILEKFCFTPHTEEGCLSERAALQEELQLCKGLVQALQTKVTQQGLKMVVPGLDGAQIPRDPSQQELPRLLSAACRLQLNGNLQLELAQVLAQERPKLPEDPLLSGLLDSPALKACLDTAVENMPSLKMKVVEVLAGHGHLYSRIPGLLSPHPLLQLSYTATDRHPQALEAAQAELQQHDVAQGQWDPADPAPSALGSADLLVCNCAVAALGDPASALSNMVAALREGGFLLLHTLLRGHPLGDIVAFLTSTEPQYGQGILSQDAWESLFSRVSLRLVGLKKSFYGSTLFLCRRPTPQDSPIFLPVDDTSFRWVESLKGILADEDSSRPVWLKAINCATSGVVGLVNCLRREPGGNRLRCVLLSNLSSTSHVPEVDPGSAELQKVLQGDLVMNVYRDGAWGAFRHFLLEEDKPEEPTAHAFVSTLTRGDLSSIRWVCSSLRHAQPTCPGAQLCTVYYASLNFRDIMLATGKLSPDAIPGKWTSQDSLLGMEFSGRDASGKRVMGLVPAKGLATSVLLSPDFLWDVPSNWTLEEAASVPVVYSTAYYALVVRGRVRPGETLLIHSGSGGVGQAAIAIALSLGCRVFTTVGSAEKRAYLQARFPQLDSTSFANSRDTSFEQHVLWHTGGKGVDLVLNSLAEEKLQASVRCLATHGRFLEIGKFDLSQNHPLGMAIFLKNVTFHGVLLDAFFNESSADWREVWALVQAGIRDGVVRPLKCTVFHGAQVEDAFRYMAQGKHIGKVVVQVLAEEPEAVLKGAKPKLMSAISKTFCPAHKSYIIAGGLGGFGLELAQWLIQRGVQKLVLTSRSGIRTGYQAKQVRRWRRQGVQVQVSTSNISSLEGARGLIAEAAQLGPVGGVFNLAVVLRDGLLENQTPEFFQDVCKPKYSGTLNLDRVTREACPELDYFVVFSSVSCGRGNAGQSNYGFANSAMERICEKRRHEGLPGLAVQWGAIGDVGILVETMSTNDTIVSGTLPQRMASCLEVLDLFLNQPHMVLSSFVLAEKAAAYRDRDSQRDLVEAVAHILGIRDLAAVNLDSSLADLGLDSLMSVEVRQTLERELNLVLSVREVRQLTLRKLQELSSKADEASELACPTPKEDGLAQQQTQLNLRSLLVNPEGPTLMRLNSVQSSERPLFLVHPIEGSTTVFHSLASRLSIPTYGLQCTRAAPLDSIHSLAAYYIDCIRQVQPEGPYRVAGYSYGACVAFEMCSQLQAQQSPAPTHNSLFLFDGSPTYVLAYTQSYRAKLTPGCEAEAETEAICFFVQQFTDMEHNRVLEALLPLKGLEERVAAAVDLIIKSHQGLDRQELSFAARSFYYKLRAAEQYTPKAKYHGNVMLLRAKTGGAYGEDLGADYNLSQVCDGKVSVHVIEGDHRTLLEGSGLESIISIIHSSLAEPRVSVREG
Broad substrate specificity ATP-binding cassette transporter ABCG2 (Homo sapiens), sequence (Q9UNQ0 whole entry, looked up): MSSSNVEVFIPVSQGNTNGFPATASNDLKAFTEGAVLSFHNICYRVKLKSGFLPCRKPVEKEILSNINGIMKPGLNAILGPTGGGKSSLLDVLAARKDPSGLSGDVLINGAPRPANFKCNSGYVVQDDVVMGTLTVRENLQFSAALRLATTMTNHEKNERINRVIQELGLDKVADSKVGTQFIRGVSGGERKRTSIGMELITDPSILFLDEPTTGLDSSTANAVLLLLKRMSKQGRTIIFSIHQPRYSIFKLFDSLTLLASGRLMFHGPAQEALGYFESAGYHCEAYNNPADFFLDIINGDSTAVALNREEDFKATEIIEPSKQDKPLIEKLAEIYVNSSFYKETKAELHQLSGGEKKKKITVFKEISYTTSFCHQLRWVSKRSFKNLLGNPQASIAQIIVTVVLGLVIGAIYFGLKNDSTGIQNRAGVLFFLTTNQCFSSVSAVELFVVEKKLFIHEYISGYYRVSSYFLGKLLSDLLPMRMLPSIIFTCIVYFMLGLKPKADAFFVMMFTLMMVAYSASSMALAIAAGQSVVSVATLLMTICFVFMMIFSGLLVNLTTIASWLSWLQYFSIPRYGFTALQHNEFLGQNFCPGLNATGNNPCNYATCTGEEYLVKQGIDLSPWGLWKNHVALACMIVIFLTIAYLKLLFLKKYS

`COc1cc(OC)nc(Sc2cccc(Cl)c2C(=O)O)n1`: the result in [1], in assay [2], in assay [3], in assay [4], in assay [5] and in assay [6] was inactive. Moreover, the outcome in assay [7], in assay [8], in assay [9], in [10], in assay [11] and in assay [12] was inactive. The outcome in assay [13], in [14], in assay [15], in assay [16] and in [17] was inactive.

As to `CC(C)N(C(=O)SCC(Cl)=C(Cl)Cl)C(C)C`, the compound was classed as inactive in assay [2], in assay [18], in [3], in assay [4], in assay [5] and in [6]. The result in assay [8], in assay [9], in assay [10], in assay [11], in assay [12] and in assay [13] was inactive. Besides, the call in assay [14], in assay [15], in [16] and in assay [17] was inactive. Further, in [7], the AC50 was 67.5 µM (active).

Take `CCCCSP(=O)(SCCCC)SCCCC`: the outcome in [2], in [18], in assay [3], in assay [4], in assay [5] and in assay [6] was inactive. The result in assay [8], in assay [9], in assay [10], in [11], in [13] and in assay [14] was inactive. Moreover, the compound was classed as inactive in assay [16]. Moreover, the concentration at half-maximal activity (AC50) in [7] was 27.6 µM (active); in assay [12], 50 µM (active); in [15], 73.9 µM (active); in assay [17], 50 µM (active).

As for `CCOP(=O)(OCC)Oc1cc(C)nc(C(C)C)n1`, the outcome in assay [2], in assay [3], in assay [4], in assay [5], in assay [6] and in assay [8] was inactive. Moreover, the call in assay [9], in assay [10], in [11], in [12], in [13] and in assay [14] was inactive. For the same compound, the outcome in assay [15], in assay [16] and in assay [17] was inactive. The half-maximal activity concentration (AC50) in [7] was 50.2 µM (active).

As for `COP(=O)(OC)C(O)C(Cl)(Cl)Cl` (stereo not drawn), the outcome in [1], in [2], in assay [3], in assay [4], in [5] and in assay [6] was inactive. For the same compound, the result in assay [8], in assay [9], in [11], in assay [12], in [13] and in [14] was inactive. In addition, the outcome in assay [15], in [16] and in assay [17] was inactive. Moreover, the half-maximal activity concentration (AC50) in assay [10] was 0.12 µM (active).
